Source: the supplement of paper PMC10338343
± gives the standard deviation.

System: MILI (PIWIL2) piRISC loaded with piRNA #1 (26 nt)
Experiment: pre-steady-state target cleavage rate (min^-1); guide: piRNA #1 5'p-UGAGGUAGUAGGUUGUAUAGUAUCCA; MIWI and MILI are mouse PIWI proteins and EfPiwi is from a freshwater sponge; tags in brackets are library labels; higher = faster piRNA-guided slicing of the target
Conditions: auxiliary factor: 500 nM mouse GTSF1
Method in brief: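 The pre-steady-state cleavage rate was obtained by Cleave-'n-Seq with a burst-and-steady-state fit. A transcribed, DNA-blocked target RNA library (0.1 nM) was mixed with 1 nM active affinity-purified piRISC carrying one synthetic guide, with or without 500 nM GTSF1 partner protein, in HEPES–potassium acetate buffer at 33 °C for 0–8 or 0–960 min. Uncleaved targets were sequenced and normalised to depth and to weakly complementary targets, with three trials pooled and k3 capped at 0.0001 min^-1.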

Row | Sequence | pre-steady-state target cleavage rate
1 | GGAGACCUAACUAUACAACCUACAAGCUCA | 0.0191 ± 0.011
2 | GGAGACCAUACUAUAGUACCUACUACCUCA | 0.149 ± 0.018
3 | GGAGACCUAUGAUAACAACCUACUACCGUCA | 0.00366 ± 0.0026
4 | GGAGACCUAACUAUACUACCUACAACCUCA | 0.0957 ± 0.018
5 | GGAGACCUAUGAUAACAACCUACUGCCUCA | 0.00428 ± 0.0031
6 | GGAGACCUAUGUUUACAACCUACUACGUCA | 0.00415 ± 0.0018
7 | GGAGAGGAUACUAUAGUACCUACUACCUCA | 0.159 ± 0.012
8 | GGAGACCUAUGAUAUCAACUCUACUACCUCA | < 0.0001
9 | GGAGACCAUACUAAACAACCUAGUACCUCA | 0.0362 ± 0.0083
10 | GGAGACCUAUGUAUACAUCCUACUACCUCA | 0.124 ± 0.012
11 | GGAGACCUAUGAAUACAACCUACUACUCUCA | 0.00959 ± 0.002
12 | GGAGAGGAUUCUAUACAACCUUCUACCUCA | 0.00976 ± 0.0032
13 | GGAGACCUAAGUAUACAACCUACUACGUCA | 0.0129 ± 0.0032
14 | GGAGACCUAUGUAUACAACCCACUACCUCA | 0.0101 ± 0.0034
15 | GGAGACCUAUGUAUACAACCUACUACGCUCA | 0.0944 ± 0.013
16 | GGAGACCUAUGUAUAGAACCUACUACCUCA | 0.0559 ± 0.0092
17 | GGAGACCUAUCUAUACAAGCUACUACCACA | 0.278 ± 0.019
18 | GGAGACCUUACUAUUCAACCUACUACCUGA | 0.0942 ± 0.014
19 | GGAGACCUUACUAUAGAACCUACUUCCUCA | 0.00446 ± 0.0033
20 | GGAGACCUAUGUUAACAACCUACUACCUCA | 0.0234 ± 0.0048

Row | Sequence | pre-steady-state target cleavage rate
21 | GGAGACCUAUCUAUAGAAGCUACUACCUCA | 0.143 ± 0.019
22 | GGAGACCUAUGAUAUGUACGUACUACCUGA | < 0.0001
23 | GGAGACCUAUGUAUACUACCUACUACCUGA | 0.0173 ± 0.0042
24 | GGAGACCUAACUAGACAACCUACUACCUCA | 0.0997 ± 0.02
25 | GGAGACCAUUCUAUUCAACCUACUACCUCA | 0.102 ± 0.012
26 | GGAGACCUUACUAUACAACCUACUCACCUCA | 0.17 ± 0.018
27 | GGAGACCUAUGAUAUCAACCUAGCUACCUCA | 0.00339 ± 0.0024
28 | GGAGACCUAUGUAUACAACCUACUACCUGA | 0.0463 ± 0.008
29 | GGAGACGAUACUAAUGAACCUACUACCUCA | 0.0821 ± 0.011
30 | GGAGUGCAUACUAUACAACCUACUACGUCA | 0.0632 ± 0.0079
31 | GGAGACCUAUCUAAACAACCUACUACGUCA | 0.0213 ± 0.0039
32 | GGAGACCUUAACUAUACAACCUACUACCUCA | 0.138 ± 0.01
33 | GGAGACCUAUCUAUACAAUCUACUACCUCA | 0.093 ± 0.0085
34 | GGAGACCUAUGAUUACUACCUACUACCUCA | 0.00306 ± 0.0021
35 | GGAGAGGAUAGUAUUCAACCUACUACCUCA | 0.0731 ± 0.011
36 | GGAGACCUAUGUAUACUACCUACUAGCUCA | 0.0108 ± 0.0031
37 | GGAGACCUAUGAUAUCAAACUACUACCUCA | 0.00495 ± 0.0026
38 | GGAGACCUAUGAUAUGUUCCUACUUACCUCA | < 0.0001
39 | GGAGACGAUACAUAACAACCUACUACCUCA | 0.114 ± 0.013
40 | GGAGACCUAAGUAUACAACCAACUACCUCA | 0.00465 ± 0.0039
